Assay results as given in PubChem BioAssay.

assay: blood-stage malaria parasite viability loss – strain 3D7, DAPI fluorescence, 100 nL, primary screen (AID 1184);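 note: parasites grown inside human red blood cells in medium with human serum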; settings: P. falciparum 3D7 growth, 3 d, higher = more signal

Question: Which z-score does the source give for `COCCOC(=O)N1C(=O)[C@@]2(c3cc(C#CC4=CCCCC4)ccc31)[C@H](C(=O)NC[C@H](O)c1ccccc1)[C@H]1C(=O)O[C@H](c3ccccc3)[C@H](c3ccccc3)N1[C@@H]2c1ccc(OCCO)cc1` here?
Answer: Its z-score is -1.73.

Question: Which z-score does the source give for `CCC#CCN(Cc1ccccc1Br)[C@H](/C=C/c1ccccc1)[C@@H](O)Cc1ccccc1` here?
Answer: Its z-score is -0.609.

Question: For `C=C(CCCC)/C(=C/C[C@@H](OC(=O)c1ccncc1)c1cccc(OCCO)c1)c1cc(C(=O)OC)ccc1OC`, which z-score is on record?
Answer: The z-score was -3.09.

Question: Which z-score does the source give for `NC(=O)NCC#Cc1ccc2c(c1)[C@]1(C(=O)N2)[C@H](c2ccccc2OCCO)N2[C@H](c3ccccc3)[C@H](c3ccccc3)OC(=O)[C@H]2[C@@H]1C(=O)N1CCN(c2ncccn2)CC1` here?
Answer: The z-score was -2.34.

Question: Which z-score does the source give for `O=C1OCC=C[C@H]2OC34C=CCN(Cc5ccccc5)C(=O)[C@H]3N(CCO)C(=O)[C@@H]4[C@@H]12` (stereo partly specified) here?
Answer: Its z-score is 0.438.

Question: With `Cc1ccc(S[C@]2(C(=O)NC(C)C)CC(=O)N(Cc3cc(C(F)(F)F)cc(C(F)(F)F)c3)[C@@H]2c2ccc(CO)cc2I)cc1` as the compound, how does the z-score read?
Answer: The z-score was 0.201.

Question: For `COc1ccc(C(=O)Nc2ccc(CN3C(=O)[C@]4(O[C@H](CCn5cc(CCO)nn5)[C@@H]([Si](C)(C)c5ccc(OC)cc5)[C@@H]4C)c4ccccc43)cc2)cc1`, which z-score is on record?
Answer: Its z-score is -2.78.

Question: With `COC(=O)[C@@]1(Cc2ccccc2)[C@H]2c3cc(C(=O)N4CCCC4)n(CCN4CNCC4=O)c3C[C@H]2CN1C(=O)c1ccccc1` as the compound, how does the z-score read?
Answer: The z-score was -1.12.

Question: With `CCCNC(=O)[C@@H]1c2ccccc2C(=O)N(C2CCCCC2)[C@H]1c1ccc(CO)cc1` as the compound, how does the z-score read?
Answer: The z-score was -0.939.

Question: Which z-score does the source give for `CC(C)C[C@@H]1NC(=O)[C@H]2C[C@@H](C(=O)NCCCCCC[N+](C)(C)C)[C@@H](c3ccc(O)cc3)N2C1=O` here?
Answer: Its z-score is 1.17.

Question: With `O=C(NCc1ccccc1)[C@@]1(Cc2ccccc2)COC(c2ccc(OCCCO)cc2)=N1` as the compound, how does the z-score read?
Answer: The z-score was -2.15.

Question: Which z-score does the source give for `C=CCN1C(=O)[C@@]2(Cc3ccccc3)N=C(c3ccc(OCCCO)cc3)O[C@H]2c2ccccc21` here?
Answer: The z-score was -1.92.

Question: With `COCCCNC(=O)[C@@H]1c2ccccc2C(=O)N(CC23CC4CC(CC(C4)C2)C3)[C@H]1c1ccc(CO)cc1` as the compound, how does the z-score read?
Answer: Its z-score is -1.95.

Question: Which z-score does the source give for `[N-]=[N+]=NCc1ccccc1[C@H]1OC(c2ccc(OCCCO)cc2)=N[C@@]1(Cc1ccccc1N=[N+]=[N-])C(=O)NCc1ccccc1` here?
Answer: The z-score was -2.49.

Question: Which z-score does the source give for `O=C1C2C=CC(C(O)c3ccccc3)N(n3cnnc3)C2C(=O)N1Cc1ccccc1` (stereo unspecified) here?
Answer: Its z-score is 0.454.

Question: Which z-score does the source give for `CCCC[C@@H]1C[C@H]1[C@@H](NC(=O)c1ccccc1)c1ccccc1C(F)(F)F` here?
Answer: The z-score was -1.19.

Question: Which z-score does the source give for `COc1ccc(CCN2C(=O)[C@@]3(c4ccc([N+](=O)[O-])cc4)CC(=O)N(CC45CC6CC(CC(C6)C4)C5)[C@@H]3c3ccc(CO)cc32)cc1` here?
Answer: Its z-score is -1.07.

Question: For `O=C1O[C@@H](c2ccccc2)[C@@H](c2ccccc2)N2[C@@H](c3ccc(OCCO)cc3)[C@]3(C(=O)Nc4ccc(C#CCCO)cc43)[C@@H](C(=O)N3CCN(c4ncccn4)CC3)[C@H]12`, which z-score is on record?
Answer: The z-score was -2.03.

Question: Which z-score does the source give for `Cc1ccc(S[C@]2(C(=O)NC(C)C)CC(=O)N(C3Cc4ccccc4C3)[C@@H]2c2ccc(CO)cc2)cc1` here?
Answer: The z-score was -1.29.

Question: With `O=C1O[C@H](c2ccccc2)[C@H](c2ccccc2)N2[C@H]1[C@@H](C(=O)Nc1nc3ccccc3s1)[C@]1(C(=O)Nc3ccc(C#CC4=CCCCC4)cc31)[C@H]2c1ccccc1OCCO` as the compound, how does the z-score read?
Answer: The z-score was -2.09.

Question: For `C=CC[C@]1(C(=O)O)N=C(c2ccc(OCCCO)cc2)O[C@H]1c1ccccc1N=[N+]=[N-]`, which z-score is on record?
Answer: The z-score was -1.3.

Question: Which z-score does the source give for `CCOC(=O)C1=C[C@@H](c2ccccc2)N(S(=O)(=O)c2ccc(C)cc2)[C@H]1c1ccc(F)cc1` here?
Answer: The z-score was -2.17.

Question: For `C=CCC(OC(C)=O)[C@@H]1[C@@H](N(Cc2cccc3ccccc23)C(=O)c2ccc(C)cc2)c2cc(OCCCO)ccc2N1C(=O)c1ccc(-c2ccccc2)cc1` (stereo partly specified), which z-score is on record?
Answer: Its z-score is -1.93.

Question: For `COc1ccc(-c2cc3c(c(-c4ccccc4)n2)[Si](C(C)C)(C(C)C)O[C@H]3c2ccccc2)cn1`, which z-score is on record?
Answer: Its z-score is -2.91.

Question: With `Cc1ccc(S[C@]2(C(=O)O)CC(=O)N(Cc3cc(C(F)(F)F)cc(C(F)(F)F)c3)[C@@H]2c2ccc(CO)cc2I)cc1` as the compound, how does the z-score read?
Answer: The z-score was -0.48.

Question: Which z-score does the source give for `O=C1O[C@H](c2ccccc2)[C@H](c2ccccc2)N2[C@H]1[C@@H](C(=O)Nc1nc3ccccc3s1)[C@]1(C(=O)Nc3ccc(C#CC4(O)CCCCCC4)cc31)[C@H]2c1ccc(O)cc1` here?
Answer: The z-score was -0.416.

Question: Which z-score does the source give for `O=C1C2C=CC(C(O)C#Cc3ccccc3)N(Nc3ccccc3)C2C(=O)N1c1ccccc1` (stereo unspecified) here?
Answer: Its z-score is 0.801.

Question: Which z-score does the source give for `CN1C(=O)C2C=CC(C(O)C3CC=CCC3)N(Nc3ccccc3)C2C1=O` (stereo unspecified) here?
Answer: Its z-score is 0.235.

Question: Which z-score does the source give for `COCCCNC(=O)[C@@]1(c2ccc([N+](=O)[O-])cc2)CC(=O)N(C2CCCCC2)[C@@H]1c1ccc(CO)cc1` here?
Answer: The z-score was -0.214.

Question: For `Cc1ccccc1C(O)C1C=CC2C(=O)N(c3ccccc3)C(=O)C2N1Nc1ccc(C#N)cc1` (stereo unspecified), which z-score is on record?
Answer: Its z-score is -0.494.

Question: Which z-score does the source give for `CCOC(=O)C[C@H]1[C@H](OC(=O)Cc2ccc3c(c2)OCO3)[C@@H](NC(=O)c2ccc3ccccc3c2)c2cc(OCCCO)ccc2N1C(=O)Cc1ccc(OC)cc1` here?
Answer: The z-score was -0.415.

Question: With `COC(=O)[C@@]1(Cc2ccccc2CN=[N+]=[N-])N=C(c2ccc(OCCCO)cc2)O[C@H]1c1ccccc1N=[N+]=[N-]` as the compound, how does the z-score read?
Answer: Its z-score is -1.94.

Question: Which z-score does the source give for `O=C/C=C/c1ccc(/C=C/c2ccccc2)cc1` here?
Answer: Its z-score is 3.9.

Question: For `CC(C)NC(=O)[C@@]1(Cc2ccccc2I)c2ccccc2C(=O)N(C2CCCCC2)[C@H]1c1ccc(CO)cc1`, which z-score is on record?
Answer: Its z-score is -1.89.

Question: Which z-score does the source give for `C=CCC(OC(C)=O)[C@@H]1[C@@H](N(Cc2cccc3ccccc23)C(=O)Cc2ccc(F)cc2)c2cc(OCCCO)ccc2N1C(=O)Cc1ccc2ccccc2c1` (stereo partly specified) here?
Answer: The z-score was -1.17.

Question: For `CCCC=C(CCC)[C@@H](NC(=O)c1ccc(C(F)(F)F)cc1)c1ccccc1`, which z-score is on record?
Answer: Its z-score is -1.55.
